Source: PubChem BioAssay (NCATS)
Records with an inconclusive call do not appear. Entries that show only a call come without a potency. The source made the active and inactive calls. Unless noted, calls follow the shape of the dose curve; as a rule, active = well fitted curve in the direction sought with a large enough effect; inconclusive = small, poorly fitted or top-dose-only effect, or another doubt; inactive = no such curve, though single readings can be large; an effect the other way counts as inactive or inconclusive.

What was measured:
[1] = target: Catechol O-methyltransferase (Homo sapiens) (UniProt P21964); assay: Confirmatory Screen for Target Class Profiling of Small Molecule Inhibitors of Methyltransferases (AID 1745852; calls by dose curve); conditions: MTase-Glo luminescence, SAH detection, recombinant enzyme; measured here: COMT max response; stronger effect = lower value
Catechol O-methyltransferase (Homo sapiens), sequence (P21964 whole entry, looked up): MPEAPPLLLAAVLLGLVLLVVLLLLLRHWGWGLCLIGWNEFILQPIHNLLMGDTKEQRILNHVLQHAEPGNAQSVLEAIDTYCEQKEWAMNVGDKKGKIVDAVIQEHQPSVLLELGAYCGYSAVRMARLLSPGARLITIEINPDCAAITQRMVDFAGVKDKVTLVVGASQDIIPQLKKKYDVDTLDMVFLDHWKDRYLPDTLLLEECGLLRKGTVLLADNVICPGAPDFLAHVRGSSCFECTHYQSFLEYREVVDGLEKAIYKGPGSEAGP

[2] = target: Guanidinoacetate N-methyltransferase (Homo sapiens) (UniProt Q14353); assay: as above; conditions: MTase-Glo luminescence, SAH detection, recombinant enzyme; at 57.3 µM (top of the series)
[3] = target: Nicotinamide N-methyltransferase (Homo sapiens) (UniProt P40261); assay: as above; conditions: MTase-Glo luminescence, SAH detection, recombinant enzyme; measured here: NNMT max response; stronger effect = lower value
Nicotinamide N-methyltransferase (Homo sapiens), sequence (P40261 whole entry, looked up): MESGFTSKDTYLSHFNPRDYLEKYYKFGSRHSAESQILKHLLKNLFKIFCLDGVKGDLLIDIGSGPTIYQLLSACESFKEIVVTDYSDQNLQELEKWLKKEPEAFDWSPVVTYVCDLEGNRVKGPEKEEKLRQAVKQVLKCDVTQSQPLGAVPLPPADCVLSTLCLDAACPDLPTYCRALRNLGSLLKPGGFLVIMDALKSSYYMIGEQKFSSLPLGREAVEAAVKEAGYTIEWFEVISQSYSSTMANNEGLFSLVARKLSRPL

[4] = target: Phenylethanolamine N-methyltransferase (Homo sapiens) (UniProt P11086); assay: as above; conditions: MTase-Glo luminescence, SAH detection, recombinant enzyme; measured here: PNMT max response; stronger effect = lower value
Phenylethanolamine N-methyltransferase (Homo sapiens), sequence (P11086 whole entry, looked up): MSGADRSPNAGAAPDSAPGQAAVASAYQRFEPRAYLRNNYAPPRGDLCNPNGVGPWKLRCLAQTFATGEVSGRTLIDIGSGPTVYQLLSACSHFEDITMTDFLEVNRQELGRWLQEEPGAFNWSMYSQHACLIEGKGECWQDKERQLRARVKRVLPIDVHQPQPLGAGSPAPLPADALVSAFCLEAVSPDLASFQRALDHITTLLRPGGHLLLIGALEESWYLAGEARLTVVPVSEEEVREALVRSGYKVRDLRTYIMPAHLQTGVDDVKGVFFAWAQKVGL

[5] = target: Metallo-beta-lactamase type 2 (Klebsiella pneumoniae) (UniProt C7C422); assay: qHTS to identify inhibitors of the New Delhi Metallo-beta-lactamase (NDM): assay validation screen against the NCATS LOPAC Collection (AID 1794843); conditions: NDM-1 enzyme, nitrocefin hydrolysis, absorbance 485 nm; series mostly up to 38.4 µM;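 also: nitrocefin turnover by NDM-1 measured as 485 nm absorbance at plateau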
Metallo-beta-lactamase type 2 (Klebsiella pneumoniae), sequence (C7C422 whole entry, looked up): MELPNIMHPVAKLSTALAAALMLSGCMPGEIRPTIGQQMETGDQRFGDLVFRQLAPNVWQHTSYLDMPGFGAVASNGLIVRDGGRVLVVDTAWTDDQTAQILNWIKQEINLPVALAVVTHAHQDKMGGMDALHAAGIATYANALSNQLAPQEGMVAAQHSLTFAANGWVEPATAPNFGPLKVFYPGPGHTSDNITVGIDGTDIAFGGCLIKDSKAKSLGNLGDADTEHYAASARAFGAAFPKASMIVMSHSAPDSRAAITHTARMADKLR
How it was run: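 Enzyme 2 nM final, 50 mM HEPES pH 7.0, 1 uM ZnSO4, 0.01% Tween20; cpds in DMSO, preincub w/ enzyme; + nitrocefin (50 uM stock); A485 at plateau; no-enzyme column as blank.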

[6] = target: Glutathione peroxidase 1 (Homo sapiens) (UniProt P07203); assay: Primary qHTS Assay for Inhibitors of Recombinant Selenoprotein Glutathione Peroxidase 1 (GPX1) (AID 1845191); conditions: recombinant GPX1, GR-coupled NADPH fluorescence, 15 min; series mostly up to 48.8 µM; also: nearly all actives have a fitted effect of over 65% in size
Glutathione peroxidase 1 (Homo sapiens), sequence (P07203 whole entry, looked up): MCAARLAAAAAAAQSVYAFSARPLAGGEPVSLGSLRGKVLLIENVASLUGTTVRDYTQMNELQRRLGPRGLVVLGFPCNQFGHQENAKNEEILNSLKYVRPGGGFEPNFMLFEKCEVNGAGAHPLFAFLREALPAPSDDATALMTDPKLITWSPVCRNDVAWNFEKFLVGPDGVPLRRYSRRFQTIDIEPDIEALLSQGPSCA
How it was run: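 GR-coupled assay: compounds preincubated 30 min at room temperature with GPX1, then reaction started with CHP; final 10 nM GPX1, 1 mM GSH, 0.5 mM CHP, 0.5 mM NADPH, 100 nM GR, 0.01% BSA, pH 7.5 Tris buffer. NADPH fluorescence (340/450 nm) read at 0 and 15 min.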

[7] = target: Phospholipid hydroperoxide glutathione peroxidase GPX4 (Homo sapiens) (UniProt P36969); assay: Primary qHTS Assay for Inhibitors of Recombinant Selenoprotein Glutathione Peroxidase 4 (GPX4) (AID 1845192); conditions: recombinant GPX4, GR-coupled NADPH fluorescence, 15 min; series mostly up to 50 µM; also: nearly all actives have a fitted effect of over 65% in size
Phospholipid hydroperoxide glutathione peroxidase GPX4 (Homo sapiens), sequence (P36969 whole entry, looked up): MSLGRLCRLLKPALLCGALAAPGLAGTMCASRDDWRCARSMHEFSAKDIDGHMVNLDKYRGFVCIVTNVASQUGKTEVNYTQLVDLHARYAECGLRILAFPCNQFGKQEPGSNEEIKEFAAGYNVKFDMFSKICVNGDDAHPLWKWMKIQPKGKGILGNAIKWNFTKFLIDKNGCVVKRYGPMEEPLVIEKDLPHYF
How it was run: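 GR-coupled assay: recombinant GPX4 preincubated 30 min with compound at room temperature; final 200 nM GPX4, 1 mM GSH, 0.5 mM cumene hydroperoxide, 0.5 mM NADPH, 100 nM GR, 0.01% BSA, pH 7.5 Tris. NADPH fluorescence (340/450 nm) read at 0 and 15 min.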

[8] = NCATS anti-infectives library activity on HEK293 viability as a counter-qHTS vs the C. elegans viability qHTS (AID 1745854); conditions: HEK293 viability counter-screen; series mostly up to 41.8 µM
How it was run: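 HEK293 cells, 1500 per well, exposed 24 hr at 37C in 5% CO2 to compounds in a 1:5 titration, up to 41.7 uM final. Viability read as CellTiter-Glo luminescence after 10 min at room temperature.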

[9] = target: Luciferin 4-monooxygenase (Photinus pyralis) (UniProt P08659); assay: Primary firefly luciferase (FLuc) qHTS assay for identification of artifact compounds. (AID 1845220); conditions: purified firefly luciferase, luminescence, 5 min; series mostly up to 54.1 µM; also: nearly all actives have a fitted effect of over 60% in size
How it was run: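 D-luciferin and ATP (10 uM each, final) in Tris acetate buffer pH 7.6 were incubated with compounds for 15 min at room temperature. The reaction was started with 10 nM Photinus pyralis luciferase and luminescence read after 5 min. Percent inhibition was fitted to a 4-parameter Hill equation.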

[10] = system: Nanoluciferase (engineered Oplophorus gracilirostris luciferase); assay: Primary Nanoluciferase (NLuc) qHTS assay for identification of artifact compounds. (AID 1845222); conditions: NLuc-conditioned medium, Nano-Glo luminescence, 5 min; series mostly up to 54.1 µM
How it was run: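 Diluted conditioned medium from NLuc-expressing S16 cells treated with compounds for 15 min at room temperature, then Nano-Glo substrate added; luminescence read after 5 min. Percent inhibition versus no-enzyme and DMSO controls fitted to 4-parameter Hill equation.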

[11] = Primary redox qHTS assay for identification of artifact compounds. (AID 1845223); conditions: Amplex Red/HRP redox cycling with DTT, fluorescence; series mostly up to 53.8 µM
How it was run: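 Amplex Red (25 uM) and HRP (250 mU/mL) in HBSS, with compounds for 15 min, then 250 uM DTT for 30 min, room temperature, dark. Fluorescence 525/598 nm read; normalized to DMSO and 10 uM DA3003; Hill fit.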

[12] = Primary fluorescence-based thiol-reactive (MSTI) qHTS assay for identification of artifact compounds. (AID 1845221); conditions: MSTI thiol-reactivity probe, 1 h; series mostly up to 53.8 µM;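 also: thiol-reactive compounds lower the probe fluorescence signal; nearly all actives have a fitted effect of over 65% in size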
How it was run: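 Reactivity toward the thiol probe MSTI (4 uM) is scored by fluorescence at Ex/Em 525/598 nm after 1 h at room temperature. Acetyl-MSTI and MSTI define the activity scale.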

[13] = Viability counterscreen for antagonist of constitutive androstane receptor (CAR) against the NCATS DSHEA and TCM libraries (AID 1794837); conditions: CAR reporter cell line viability counterscreen, qHTS; series mostly up to 40 µM;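 also: compound exposure lasted 24 h before viability reading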
How it was run: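 Cell viability, CellTiter-Fluor, Ex/Em 405/540 nm, 1 h at 37C. HepG2-CYP2B6-hCAR, 2,500 cells/well; cpds + CITCO 48 uM final (antagonist mode), 24 h, 37C/5% CO2.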

[14] = Viability counterscreen for agonist of constitutive androstane receptor (CAR) against the NCATS DSHEA and TCM libraries (AID 1794838); conditions: HepG2 cell viability counterscreen, CAR agonist assay, co-treated with 0.75 µM CAR antagonist; series mostly up to 40 µM
How it was run: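 Viability by CellTiter-Fluor fluorescence, 405/540 nm, after 1 h at 37C. HepG2-CYP2B6-hCAR cells were exposed 24 h to test substances in presence of 0.75 uM PK11195 (final).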

[15] = target: Nuclear receptor subfamily 1 group I member 3 (Homo sapiens) (UniProt Q14994); assay: Primary qHTS for agonist of constitutive androstane receptor (CAR) against the NCATS DSHEA and TCM libraries (AID 1794839); conditions: CAR agonist reporter cells, qHTS luminescence, CAR antagonist co-added at 0.75 µM; series mostly up to 40 µM;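 also: HepG2 cells expressing human CAR with a CYP2B6 reporter plus PK11195 antagonist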
Nuclear receptor subfamily 1 group I member 3 (Homo sapiens), sequence (Q14994 whole entry, looked up): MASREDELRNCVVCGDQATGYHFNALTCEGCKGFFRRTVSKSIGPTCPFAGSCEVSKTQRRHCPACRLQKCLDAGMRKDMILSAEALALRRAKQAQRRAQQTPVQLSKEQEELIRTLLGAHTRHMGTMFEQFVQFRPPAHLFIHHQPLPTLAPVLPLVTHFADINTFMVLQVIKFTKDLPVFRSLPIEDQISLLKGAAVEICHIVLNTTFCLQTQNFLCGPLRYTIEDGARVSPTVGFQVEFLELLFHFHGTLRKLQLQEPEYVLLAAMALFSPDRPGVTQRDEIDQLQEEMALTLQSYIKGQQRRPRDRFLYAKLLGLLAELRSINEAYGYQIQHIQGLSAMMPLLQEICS
How it was run: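 Luminescence from ONE-Glo luciferase was the agonist read-out in HepG2-CYP2B6-hCAR cells exposed 24 h to test substances. Wells also held the CAR antagonist PK11195 at 0.75 µM final. Viability was by CellTiter-Fluor fluorescence.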

[16] = HepG2 viability counterscreen (readout 2: ATP content) against the NCATS DSHEA and TCM libraries (AID 1794840); conditions: ATP content luminescence; series mostly up to 27.3 µM
How it was run: (§1)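 1,000 HepG2 cells/well, 4 h attach; compounds ~24 h, 37C/5% CO2. Readout 1: GF-AFC 25 uM final, 30 min, fluorescence 380/510 nm. Readout 2: CellTiter-Glo, 30 min RT, luminescence.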

[17] = HepG2 viability counterscreen (readout 1: protease activity) against the NCATS DSHEA and TCM libraries (AID 1794841); conditions: qHTS concentration series; series mostly up to 27.3 µM;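 also: cells exposed to compounds for about 24 h before the protease read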
How it was run: as §1

[18] = target: Cytochrome P450 3A4 (Homo sapiens) (UniProt P08684); assay: qHTS for inhibitors of CYP3A4 against the NCATS DSHEA and TCM libraries (AID 1919971); conditions: recombinant CYP3A4 enzyme activity, luminescence qHTS; series mostly up to 34.1 µM;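 also: inhibition lowers luminescence from luciferin made by CYP3A4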
Cytochrome P450 3A4 (Homo sapiens), sequence (P08684 whole entry, looked up): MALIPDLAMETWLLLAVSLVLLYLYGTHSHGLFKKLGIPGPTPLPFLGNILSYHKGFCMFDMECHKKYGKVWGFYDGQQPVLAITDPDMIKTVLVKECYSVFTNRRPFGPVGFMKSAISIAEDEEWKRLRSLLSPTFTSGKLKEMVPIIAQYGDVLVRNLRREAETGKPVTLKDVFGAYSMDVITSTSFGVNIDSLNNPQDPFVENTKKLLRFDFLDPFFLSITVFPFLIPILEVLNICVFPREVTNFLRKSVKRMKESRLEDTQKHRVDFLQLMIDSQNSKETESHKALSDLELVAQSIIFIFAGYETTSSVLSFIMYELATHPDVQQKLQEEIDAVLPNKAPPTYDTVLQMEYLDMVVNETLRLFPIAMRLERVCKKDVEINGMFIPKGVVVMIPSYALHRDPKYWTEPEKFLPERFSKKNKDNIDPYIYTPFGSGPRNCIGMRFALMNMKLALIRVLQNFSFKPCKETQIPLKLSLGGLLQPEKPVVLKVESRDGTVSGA
How it was run: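 Luminescent P450-Glo readout. Enzyme plus pro-luciferin substrate in manufacturer buffer (typically 100 mM KPO4); 15 min RT preincubation; 1x NADPH regenerating system, 30-45 min RT in the dark; detection reagent 30 min.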

[19] = target: Cytochrome P450 2D6 (Homo sapiens) (UniProt P10635); assay: qHTS for inhibitors of CYP2D6 against the NCATS DSHEA and TCM libraries (AID 1919972); conditions: CYP2D6 enzymatic inhibition, luminescence qHTS; series mostly up to 34.1 µM
Cytochrome P450 2D6 (Homo sapiens), sequence (P10635 whole entry, looked up): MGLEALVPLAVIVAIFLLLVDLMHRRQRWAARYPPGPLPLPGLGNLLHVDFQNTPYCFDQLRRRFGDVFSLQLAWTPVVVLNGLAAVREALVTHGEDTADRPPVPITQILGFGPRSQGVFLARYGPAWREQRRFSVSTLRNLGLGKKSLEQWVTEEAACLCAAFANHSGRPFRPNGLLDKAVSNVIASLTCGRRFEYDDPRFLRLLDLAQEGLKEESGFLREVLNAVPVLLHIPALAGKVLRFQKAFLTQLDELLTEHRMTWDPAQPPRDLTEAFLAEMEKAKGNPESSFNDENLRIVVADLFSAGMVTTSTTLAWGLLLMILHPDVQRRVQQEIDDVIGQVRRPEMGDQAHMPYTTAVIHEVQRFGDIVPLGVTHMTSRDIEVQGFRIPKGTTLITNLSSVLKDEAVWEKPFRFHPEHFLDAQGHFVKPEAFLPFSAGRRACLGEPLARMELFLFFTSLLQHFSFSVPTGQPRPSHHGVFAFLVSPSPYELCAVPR
How it was run: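 Steps: enzyme plus luciferin substrate dispensed; test substances pinned; 15 min RT; 1x NADPH regenerating solution added, 30–45 min RT protected from light; detection reagent, 30 min RT; luminescence measured. Minus-enzyme wells as background.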

Structure (SMILES): CC(C)(C)[C@]1(O)CCN2C[C@H]3c4ccccc4CCc4cccc(c43)[C@@H]2C1
- activity [1]: -2.14%
- activity change, negative = inhibition [2]: 6.2%
- activity [3]: -19.3%
- activity [4]: -4.4%
- outcome [5]: inactive
- Potency [6]: inactive
- Potency [7]: inactive

Structure (SMILES): NCC(=O)CCC(=O)O
- outcome [8]: inactive
- Potency [6]: inactive
- Potency [7]: inactive

Structure (SMILES): Cc1ccc2nc(N)[nH]c(=O)c2c1Sc1ccncc1
- activity [1]: -5.5%
- activity change, negative = inhibition [2]: 2.89%
- activity [3]: 1.11%
- activity [4]: 1.12%
- Potency [6]: inactive
- Potency [7]: inactive
- outcome [9]: inactive
- outcome [10]: inactive
- outcome [11]: inactive

Structure (SMILES): COc1ccc(Cl)cc1C(=O)NCCc1ccc(S(=O)(=O)NC(=O)NC2CCCCC2)cc1
- activity [1]: -8.62%
- activity change, negative = inhibition [2]: -1.47%
- activity [3]: -22.1%
- activity [4]: -3.2%
- Potency [6]: inactive
- Potency [7]: inactive
- outcome [9]: inactive
- Potency [12]: inactive

Structure (SMILES): CN(C)CCCN1c2ccccc2Sc2ccc(Cl)cc21
- outcome [8]: inactive
- Potency [6]: inactive
- Potency [7]: inactive

Structure (SMILES): O=C(O)c1ccccc1O
- outcome [8]: inactive
- outcome [13]: inactive
- outcome [14]: inactive
- outcome [15]: inactive
- outcome [16]: inactive
- outcome [17]: inactive
- outcome [18]: inactive
- outcome [19]: inactive

Structure (SMILES): Nc1nc2c(ncn2CCC(CO)CO)c(=O)[nH]1
- outcome [8]: inactive
- Potency [6]: inactive
- Potency [7]: inactive
- outcome [9]: inactive
- Potency [12]: inactive
- outcome [10]: inactive
- outcome [11]: inactive

Structure (SMILES): CC(C)C(=O)c1c(C(C)C)nn2ccccc12
- outcome [5]: inactive
- Potency [6]: inactive
- Potency [7]: inactive

Structure (SMILES): C[C@]12CC[C@@H]3c4ccc(O)cc4CC[C@H]3[C@@H]1CCC2=O
- activity [1]: -21.5%
- activity change, negative = inhibition [2]: -1.67%
- activity [3]: -55.7%
- activity [4]: -0.307%
- Potency [6]: inactive
- Potency [7]: inactive

Structure (SMILES): NC(=O)c1ncn([C@@H]2O[C@H](CO)[C@@H](O)[C@H]2O)n1
- outcome [8]: inactive
- Potency [6]: inactive
- Potency [7]: inactive

Structure (SMILES): CN1CCN(C2Cc3ccccc3Sc3ccc(Cl)cc32)CC1 (stereo not drawn)
- activity [1]: 14.6%
- activity change, negative = inhibition [2]: 8.35%
- activity [3]: -22.8%
- activity [4]: 8.62%
- Potency [6]: inactive
- Potency [7]: inactive
